About 14,000 (4.5%) of roughly 310,000 compounds showed an effect of 50% or more. Effects have a minus sign here. The sample as a whole holds a higher share of strong results than the screen did.
target: human ether-à-go-go-related gene (hERG) potassium channel (human, UniProt Q12809); assay: primary screen, population patch clamp on CHO cells stably expressing hERG; higher = less effect of the substance
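Note: peak tail current of the secondary pulse compared with the same well before compound.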

human ether-à-go-go-related gene (hERG) potassium channel, sequence (Q12809 whole entry, looked up): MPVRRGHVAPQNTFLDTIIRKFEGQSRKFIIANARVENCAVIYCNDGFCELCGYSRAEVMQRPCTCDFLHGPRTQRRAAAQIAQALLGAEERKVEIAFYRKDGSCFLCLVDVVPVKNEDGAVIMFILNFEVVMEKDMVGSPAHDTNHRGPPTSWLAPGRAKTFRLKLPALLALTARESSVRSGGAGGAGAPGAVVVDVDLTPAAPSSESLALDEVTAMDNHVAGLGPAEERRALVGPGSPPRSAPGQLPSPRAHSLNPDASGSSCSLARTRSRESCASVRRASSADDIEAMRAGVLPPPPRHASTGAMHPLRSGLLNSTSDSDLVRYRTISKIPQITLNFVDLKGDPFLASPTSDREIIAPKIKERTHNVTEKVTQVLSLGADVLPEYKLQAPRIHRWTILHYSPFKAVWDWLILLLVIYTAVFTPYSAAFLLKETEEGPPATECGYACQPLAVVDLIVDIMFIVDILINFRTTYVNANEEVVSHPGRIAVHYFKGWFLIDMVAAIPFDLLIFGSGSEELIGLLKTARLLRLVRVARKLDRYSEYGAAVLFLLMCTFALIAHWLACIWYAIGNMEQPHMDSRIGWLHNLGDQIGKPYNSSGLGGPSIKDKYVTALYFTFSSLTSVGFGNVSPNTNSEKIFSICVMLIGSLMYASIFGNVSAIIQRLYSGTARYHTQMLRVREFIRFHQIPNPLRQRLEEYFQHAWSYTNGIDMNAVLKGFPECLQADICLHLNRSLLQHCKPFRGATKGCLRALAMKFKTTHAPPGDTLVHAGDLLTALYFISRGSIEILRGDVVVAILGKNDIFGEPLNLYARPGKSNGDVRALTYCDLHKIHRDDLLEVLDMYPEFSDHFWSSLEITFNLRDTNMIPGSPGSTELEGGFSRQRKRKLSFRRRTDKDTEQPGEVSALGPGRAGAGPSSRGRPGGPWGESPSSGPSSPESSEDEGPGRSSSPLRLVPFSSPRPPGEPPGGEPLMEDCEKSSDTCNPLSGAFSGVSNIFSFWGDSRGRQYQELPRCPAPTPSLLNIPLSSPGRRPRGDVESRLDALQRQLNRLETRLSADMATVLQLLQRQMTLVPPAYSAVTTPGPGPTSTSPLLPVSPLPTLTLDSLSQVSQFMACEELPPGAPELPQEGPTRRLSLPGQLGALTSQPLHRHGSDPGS

Row | SMILES | hERG current change (%, negative = inhibition) at 10uM [%]
1 | CN(Cc1ccccc1)C(=O)c1ccc(NC(=O)C2=CSCCO2)cc1 | -0.926
2 | CC(C)c1ccc(NC(=O)C2CCN(C(=O)[C@@H]3Cc4ccccc4CN3)CC2)cc1 | -67.4
3 | O=C(O)c1cc2c(cn1)[nH]c1ccccc12 | 10.9
4 | CC1CCCCC1NC(=O)CN(C)S(=O)(=O)c1cccc2cccnc12 (stereo not drawn) | -0.115
5 | C/C(CC1CC(COCCC(C)C)OC1=O)=N\NC(N)=S (stereo not drawn) | 4.37
6 | Cc1ccc(-n2cc(CN3CCN(Cc4nccn4C)CC3)c(-c3ccc(F)cc3)n2)cc1 | -26.8
7 | Cc1ccc2nc3nc(NCC4CCCO4)c(C(=O)NC4CCCC4)cc3c(=O)n2c1 (stereo not drawn) | -75.6
8 | CCOc1ccc(/C(O)=C2/C(=O)C(=O)N(c3cc(C)on3)C2c2ccc(C(=O)OC)cc2)cc1 (stereo not drawn) | 11.3
9 | O=C(NCCCn1ccnc1)C1CCCN(S(=O)(=O)c2cc(Cl)ccc2Cl)C1 (stereo not drawn) | -60.3
10 | COc1ccc(OCc2csc(N)n2)cc1 | 39.4
11 | CCOc1ccc(Br)cc1/C(C)=N\NC1=NCCN1.Cl | -48.6
12 | CN(CC(=O)NCCN1CCN(Cc2ccccc2)CC1)S(=O)(=O)c1cccc2nsnc12 | -25.4
13 | O=S(=O)(Cc1ccccc1)NCC1CCCN(Cc2cccc3nonc23)C1 (stereo not drawn) | -12.2
14 | CC(C)CN(CC(C)C)C(=O)COc1ccccc1C(N)=O | 7.55
15 | CCNc1ccc(C(=O)OCC)cc1NC(=O)c1cc(S(=O)(=O)N2CCOCC2)ccc1C | -10.9
16 | O=c1[nH]c2cc3c(cc2cc1CN(Cc1cccnc1)C(=S)NCc1ccco1)OCO3 | -52.5
17 | O=C1CC(N2CCN(c3ccccn3)CC2)C(=O)N1CC(c1ccccc1)c1ccccc1 (stereo not drawn) | -64
18 | CCOc1ccc(OCc2cccc(C(=O)N3CCCC3)c2)cc1 | -11.6
19 | CC(=O)OC[C@]1(OC(C)=O)C[C@@]23CC[C@H]4[C@@](C)(CCC[C@@]4(C)C(=O)O)[C@@H]2CC[C@@H]1C3 | 4.84
20 | Cc1cccnc1NC(=O)CN1C(=O)NC(C)(c2ccc3ccccc3c2)C1=O (stereo not drawn) | -14
21 | S=C(Nc1ccc(Br)cc1Cl)NN1CCOCC1 | -8.03
22 | COc1ccc(CCN2CC(C(=O)N(C)Cc3ccccc3OC)CCC2=O)cc1 (stereo not drawn) | -29.4

Row | SMILES | hERG current change (%, negative = inhibition) at 10uM [%]
23 | O=C(O)c1cc(-c2ccccc2)nc(-c2ccccc2)c1 | 22.5
24 | CC(OC(=O)Cn1cnc2c1c(=O)n(C)c(=O)n2C)C(=O)NCc1ccccc1 (stereo not drawn) | 3.36
25 | CCN(CC(=O)Nc1c(F)cccc1F)C(=O)C1CCN(c2ncnc3sc(C)c(C)c23)CC1 | -57.8
26 | CS(=O)(=O)c1ccc(C(=O)NC2CCCCC2)cc1 | 12.1
27 | COc1ccccc1CC(=O)Nc1ccc(S(=O)(=O)N2CC(C)CC(C)C2)cc1 (stereo not drawn) | -7.25
28 | Cc1cc(NC(=O)CSc2nnc(-c3ccco3)n2Cc2ccccc2)no1 | -44.3
29 | O=C(c1ccc2c(=O)n3c(nc2c1)CCCCC3)N1CCN(c2ccc(Cl)cc2)CC1 | -48
30 | Cn1c(SCCS(=O)(=O)c2ccc(Cl)cc2)nnc1-c1ccccc1 | -19.3
31 | N#CC1=C(N)OC2=C(C(=O)CCC2)C12CCN(C(=O)OCc1ccccc1)CC2 | -55.9
32 | O=C(Nc1ccc(Nc2ccccc2)cc1)c1c(Cl)cccc1Cl | 12.3
33 | CC(C)CNC(=O)CSc1nc2nn(-c3ccccc3)c(=O)c-2c2n1CCCCC2 | -18
34 | CCN(CC)C(=O)NC1CC2CCCC(C1)N2Cc1ccccc1 (stereo not drawn) | -6.25
35 | NC(=O)c1cc([N+](=O)[O-])ccc1N1CCCCC1 | -17.2
36 | Cc1cc(Nc2ccc3c(c2)OCCO3)c2ccccc2n1.Cl | -56.1
37 | Cc1nn(Cc2cccc(C(=O)N3N=C(C(F)F)CC3(O)C(F)F)c2)c(C)c1[N+](=O)[O-] (stereo not drawn) | -19.6
38 | Clc1ccc(CN2CCCCCCC2)cc1Cl | 3.83
39 | Br.CC1(C(=O)CSc2nc3ccccc3s2)CCC(=O)O1 (stereo not drawn) | -2.67
40 | COCCNC(=O)c1cccc(OC2CCN(Cc3ccc(F)c(OC)c3)CC2)c1 | -16.2
41 | O=C(CCl)NN=C(c1ccccc1)c1ccccc1 | 0.333
42 | Cc1sc2ncn(CC(=O)NCCCC(=O)N3CCN(c4ccccc4F)CC3)c(=O)c2c1C | -20.9
43 | O=C(Oc1c(CN2CCOCC2)cc(Cl)c2cccnc12)c1cccs1 | -21.9
44 | COC(=O)c1ccc(N2CCN(CCNC(=O)Nc3ccc(OC)cc3)CC2)cc1 | -0.192

Row | SMILES | hERG current change (%, negative = inhibition) at 10uM [%]
45 | Cc1ccc2c(C)c(C(=O)Nc3ccc(S(N)(=O)=O)cc3)oc2c1C | 31.2
46 | Cc1cccc(COc2ccc(/C=C3/C(=O)N(C)C(=S)N3C)cc2)c1 | 15.7
47 | CCOC(=O)N1CCN(C(=O)COC(=O)COc2c(C)cc(C)cc2C)CC1 | -9.8
48 | C/C(Cn1nc([N+](=O)[O-])cc1C)=N\NC(=O)COc1ccccc1[N+](=O)[O-] | -17.4
49 | CN(Cc1ccccc1)C(=O)C1CCN(S(=O)(=O)c2cc([N+](=O)[O-])ccc2Cl)CC1 | -54.6
50 | CCOc1ccc(NC(=O)CN(C)CC(=O)NC(C)c2ccccc2)cc1OCC (stereo not drawn) | 6.58
51 | CC1CN(c2nnnn2-c2ccccc2)CC(C)O1 (stereo not drawn) | -23.1
52 | CCOC(=O)c1ccc2c(c1)nc(COc1ccc3ccccc3c1)n2CC | 3.73
53 | O=C(CCC1CCCN(c2ncccn2)C1)NCc1ccc(F)c(F)c1 (stereo not drawn) | -40.8
54 | COc1cc2c(cc1OC)C(C(=O)N1CCN(c3ccccc3)CC1)C(c1cccs1)N(C)C2=O (stereo not drawn) | -68.1
55 | O=C(N/N=C\c1ccc[nH]1)c1cncc(Br)c1 | 3.82
56 | COc1ccc(-c2[nH]ncc2CNC(C)CCn2cccn2)c(F)c1 (stereo not drawn) | -15.4
57 | CCS(=O)(=O)N1CCN(S(=O)(=O)c2ccc(F)cc2)CC1 | -18.4
58 | CC(=O)NC(C)c1cc(Cl)c2ccccc2c1O (stereo not drawn) | 1.04
59 | COc1cc(C(=O)N[C@@H](Cc2c[nH]c3ccccc23)C(=O)O)cc(OC)c1OC | -53.1
60 | O=C(NCCN1CCCC1)C1(S(=O)(=O)c2ccc(Cl)cc2)CC1 | 11.7
61 | CCC1Sc2ccc(S(=O)(=O)CCC(=O)Nc3ccc(NC(C)=O)cc3)cc2NC1=O (stereo not drawn) | 19
62 | COc1ccc(C)cc1Nc1n[n+](-c2ccccc2)c(-c2cc(OC)c(OC)cc2Br)s1.[Cl-] | -48.9
63 | O=C(CNC1CCCCC1)NN=C(c1ccccc1)c1ccccc1 | -59.8
64 | CCc1nc(CN2CCN(c3cc(C(F)(F)F)ccn3)CC2)c(C)[nH]1 | -45.2
65 | COC(=O)[C@H](CC(C)C)NC(=O)NCCCc1ccccc1 | 1.82
66 | COC(=O)CN1CCN(C(=O)c2ccco2)CC1 | 10

Row | SMILES | hERG current change (%, negative = inhibition) at 10uM [%]
67 | Cc1ccc(S(=O)(=O)c2c(N)n(CCCN(C)C)c3nc4ccccc4nc23)cc1 | -59
68 | CCC(Oc1ccccc1)C(=O)NC1CCCCCC1 (stereo not drawn) | -0.406
69 | CCc1c(C)sc(NC(=O)OC)c1C(=O)N1CCCCC1 | -4.94
70 | CC1CCN(C(=O)C(C)OC(=O)CSc2ccc([N+](=O)[O-])cc2)CC1 (stereo not drawn) | -50.1
71 | Cn1c(COc2ccccc2O)[n+](C)c2ccccc21.[Br-] | 15.8
72 | CC(C)CN1CCC(=O)N([C@H](CO)c2ccccc2)CC1 | 9.33
73 | Cc1nn(-c2ccccc2)c2c1C(c1ccc(Cl)cc1)N(c1ccccc1)C(=O)N2 (stereo not drawn) | -64.6
74 | Cc1ccc2nc3c(cc(C(=O)NCCN4CCOCC4)c(=N)n3CCCN3CCOCC3)c(=O)n2c1 | -7.16
75 | Cc1ccc(-c2nc(CSCC(=O)NCCN3CCN(Cc4ccccc4)CC3)c(C)o2)cc1 | -65.2
76 | Cc1sc2ncnc(N3CCC(C(=O)Nc4cc(Cl)ccc4Cl)CC3)c2c1C | 4.42
77 | Cc1ccccc1CS(=O)(=O)CCC(=O)NCCCN1CCOCC1 | -10.6
78 | CCCCC(=O)NC(c1ccccc1Cl)c1ccc2cccnc2c1O (stereo not drawn) | 15.2
79 | Cc1cccc(Cn2c(C(=O)OC(C)C)cc3c2ccn3C)c1 | 6.07
80 | O=C(CN1CCCCC1)Nc1ccccc1-c1ccccc1 | -9.07
81 | CN(C)c1cccc(C(=O)Nc2ccc(N3CCOCC3)cc2)c1 | 2.06
82 | COc1cccc(C(=O)OCCN2C(=O)c3ccccc3C2=O)c1OC | 4.5
83 | COc1ccc(-n2c(Cc3cccn3C)nnc2SCC(=O)Nc2cc(Cl)ccc2OC)cc1 | -97.9
84 | COc1cc(NC(=O)c2ccnnc2)cc(C(=O)Nc2cccc(C(F)(F)F)c2)c1 | -52.8
85 | CCN1C(=O)/C(=C\c2ccco2)C(C(=O)OC)=C1C | 10.4
86 | CCN1C(=O)C(CC(=O)Nc2ccc(OC)cc2)N(CCCN2CCN(c3ccc(OC)cc3)CC2)C1=S (stereo not drawn) | -68
87 | COc1ccc(OC)c(N(CC(=O)NCc2ccccc2)S(=O)(=O)c2ccc(OC)c(OC)c2)c1 | 18.3

Reference: article PMC4336329 (PLoS ONE, 2015)
